Active and inactive are the calls of the source. Calls follow the shape of the dose curve; as a rule, active = well fitted curve in the direction sought with a large enough effect; inactive = no such curve, though single readings can be large or run the other way.
biological target: L-lactate dehydrogenase A chain (human) (UniProt V9HWB9); assay: Extended Characterization of HPGD Inhibitors: Counterscreen Against LDHA; conditions: LDHA enzyme, diaphorase/resazurin coupled fluorescence; series mostly up to 57.1 µM
Excerpt: The central role of HPGD is to inactivate prostaglandins such as prostaglandin E2 (PGE2) or prostaglandin D2 (PGD2). These prostaglandins are involved in a number of processes, including inflammation, differentiation, and cellular signaling, which makes HPGD an important target for pharmacological intervention. A number of prostaglandins of particular biological interest have been identified as substrates of HPGD. […] Over-production of PGE2 has been reported to promote tumor-associated neovascularization, cell proliferation, and tumor growth. […] In order to further characterize the compounds, we ran them against an LDHA counterscreen. LDHA converts pyruvate to lactate while regenerating NAD+ from NADH. LDHA enzymatic activity is then coupled to the activity of diaphorase, which reversibly catalyzes the reaction of […] while simultaneously reducing resazurin to the fluorescent resorufin. This change in fluorescence signal (excitation 544 nm; emission, 590 nm) was monitored using the ViewLux CCD imager (Perkin Elmer). Data were normalized against no enzyme control wells and no compound control wells. NIH Chemical Genomics Center [NCGC] NIH Molecular Libraries Probe Centers Network [MLPCN] MLPCN Grant: MH084681 Assay Submitter (PI): Structural Genomics Consortium
3 uL of LDHA enzyme in assay buffer are added to plate before 23 nL of compound/control are pinned into the solution. After a 15 min incubation, 1 uL of NADH (60 uM final) and sodium pyruvate (160 uM final) are added, incubated at 8 min at RT before another 1 uL of Diaphorase / Resazurin is added. The plate is read on the ViewLux after a 10 min RT incubation

SMILES | outcome
COc1ccc(-n2cnc3cc(C(=O)N4CCCCC4)ccc32)cc1 | inactive
Cc1cc(-c2nnc3n2CCCCC3)c(C)n1-c1cccc(C(F)(F)F)c1 | inactive
Cc1cc(-c2nnc3n2CCCCC3)c(C)n1-c1ccc(Cl)c(Cl)c1 | inactive
Cc1cccc(-n2cnc3cc(C(=O)N4CCCC(C(F)(F)F)C4)ccc32)c1 (stereo not given) | inactive
Cc1cc(-c2nnc3n2CCCCC3)c(C)n1-c1cccc(Cl)c1 | inactive
O=C(c1ccc2c(c1)ncn2-c1cccc(Cl)c1)N1CCCCC1 | inactive
O=C(c1ccc2c(c1)ncn2-c1cccc(C(F)(F)F)c1)N1CCCCC1 | inactive
Cc1cccc(-n2cnc3cc(C(=O)N4CCCC(C)(C)C4)ccc32)c1 | inactive
Cc1ccc(-n2c(C)cc(-c3nnc4n3CCCCC4)c2C)cc1 | inactive
Cc1cc(-c2nnc3n2CCCCC3)c(C)n1-c1cccc(C#N)c1 | inactive
